The list is not random: actives were taken first. Their share in the collection is about 3.7%.
Nrf2 inh = Nrf2 qHTS screen for inhibitors; 360,000 compounds, 2.1% hits; Potency, µM (highest dose often 46 µM), most hits filed as inhibitors; A549 ARE-Fluc reporter, luciferase luminescence, 18-24 h; AID 504444, 2011; note: nearly all actives have a fitted effect of over 60% in size
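Two sequential reads on A549 ARE_Fluc cells exposed to compound for 18-24 h: a CellTiter-Fluor fluorescence read for viability, then a luciferase luminescence read for Nrf2/ARE activity.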
ClpP mod = qHTS Assay for Activators of ClpP; ATP-dependent Clp protease proteolytic subunit (Bacillus subtilis (strain 168)), P80244; purified B. subtilis ClpP, FRET peptide cleavage, 20 min; Potency, µM (titrated, usually from 57.5 µM); 340,000 compounds, 1.9% hits; AID 651965, 2013; active = well fitted falling curve with a large enough effect; inconclusive = small, poorly fitted or top-dose-only effect; inactive = no such curve, though single readings can be large or run the other way; note: the source files actives as falling curves though it sought activators and does not explain the sign; nearly all actives have a fitted effect of over 65% in size
Target sequence (P80244 whole entry, looked up): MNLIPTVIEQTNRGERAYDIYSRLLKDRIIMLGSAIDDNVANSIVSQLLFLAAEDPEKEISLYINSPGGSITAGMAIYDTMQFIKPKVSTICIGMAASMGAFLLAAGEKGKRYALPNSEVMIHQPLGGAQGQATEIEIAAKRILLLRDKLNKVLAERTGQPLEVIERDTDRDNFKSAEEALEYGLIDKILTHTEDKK
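Buffer: 100 mM Tris/HCl pH8, 100 mM KCl, 0.05% low protease BSA, 2.5% glycerol, 0.01% Tween-20. ClpP 10 microg/mL final; 20 min RT; delta FRET normalized to ADEP and DMSO controls.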
A549 viability = Nrf2 qHTS screen for inhibitors: counterscreen for cytotoxicity; A549 ARE-Fluc cells, CellTiter-Fluor viability, 18-24 h; Potency, µM (series often up to 46 µM), most hits filed as inhibitors; 390,000 compounds, 0.16% hits; AID 504648, 2011
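Cytotoxicity counterscreen: CellTiter-Fluor fluorescence was measured in A549 ARE_Fluc cells after 18-24 h of compound exposure in a concentration series. The subsequent BugLite luminescent read reports ARE-luciferase activity.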
Nrf2 ARE act = qHTS of Nrf2 Activators | AREc32 ARE-luciferase reporter (MCF7-derived line), luminescence, 24 h | Potency, µM (top dose mostly 46.1 µM), hits mostly activators | 410,000 compounds, 0.31% hits; note: nearly all actives have a fitted effect of over 65% in size
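Luminescent ARE reporter assay in AREc32_Fluc cells: overnight plating at 37 deg C, 24 hr compound incubation, Steady-Glo added, 30 min RT before reading.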
p53 reactivator = qHTS assay for re-activators of p53 using a Luc reporter; H1299 p53-A138V BP100-luciferase reporter, luminescence, 24 h; 320,000 compounds, 0.063% hits; Potency, µM (series often up to 92.2 µM), most hits filed as activators; AID 504706, 2011; note: nearly all actives have a fitted effect of over 45% in size
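p53-null H1299 cells stably carrying temperature-sensitive p53-A138V and a BP100-luciferase reporter were pinned with compounds (4-point, 1:5 series) and held 24 hrs at 37 deg C. Luminescence was read 10 min after detection reagent.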
miR-21 act = qHTS Assay for Modulators of miRNAs and/orActivators of miR-21; HeLa miR-21 FLuc reporter, luciferase, 48 h; Potency, µM (doses to about 38.3 µM), actives largely listed as activators; 340,000 tested, under 10 active; AID 2288, 2010;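 note: miR-21 action dims this reporter so a rising signal means less miR-21 action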
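HeLa miR-21-FLuc reporter line, endogenous miR-21; 2000 cells/well in DMEM/10% FBS; compound titration up to ~40uM final, 48 h, 37 degree Celsius; luciferase detection reagent, 15 min lysis, CCD luminescence.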
A number is an active result; 0 = inactive; ? = inconclusive; - = not tested or not shown; [ ] = dose if it differs, or a comment. Unless noted, calls come from the whole dose curve; as a rule, active = well fitted curve in the direction sought with a large enough effect; inconclusive = small, poorly fitted or top-dose-only effect, or another doubt; inactive = no such curve, though single readings can be large; an effect the other way counts as inactive or inconclusive.

SMILES	Nrf2 inh	ClpP mod	A549 viability	Nrf2 ARE act	p53 reactivator	miR-21 act
COc1ccc(C2C(C#N)=C(SC)NC3=C2C(=O)CC(C)(C)C3)cc1 (stereo not given)	0	0	0	0	0	0
CCCn1nc(Oc2nc(SC)nc(N(C)C)n2)ccc1=O	-	25µM	0	0	0	0
COc1ccc2nc(-c3ccc(N(C)C)cc3)sc2c1	0.33µM	-	?	-	-	-
COc1cc2ccccc2cc1C(=O)OCC(=O)Nc1ccc(Br)cc1	-	0	-	-	-	-
CCOC(=O)C1CCN(C(=O)CSCc2nc(-c3ccc(OCC)cc3)oc2C)CC1	0	28µM	0	0	0	0
O=S(=O)(c1ccccc1)N1CCN(c2nc(-c3cccs3)nc3ccccc23)CC1	?	?	0	-	0	0
O=[S+]([O-])(c1ccc2c(c1)OCCO2)N1CCN([S+](=O)([O-])c2ccc(F)cc2Cl)CC1	0	-	0	-	-	-
CNc1nn(-c2cccc(Cl)c2)nc1N	?	32µM	0	0	0	0
O=C1CN(C(=O)COc2ccccc2)C(c2ccc(F)cc2)c2cc(Br)ccc2N1 (stereo not given)	0[9.27 µM]	0	?	0	-	0
CCC(=O)NC(c1ccc([N+](=O)[O-])cc1)c1c(O)ccc2ccccc12 (stereo not given)	16µM	0	?	0	0	0
Cc1ccc(NC(=O)c2nc[nH]c2C(=O)N[C@H](C)c2ccccc2)cc1	?	0	0	0	0	-
Cc1onc(-c2c(Cl)cccc2Cl)c1C(=O)N/N=C(\N)COc1ccc(Cl)cc1	8.2µM	0	0	0	0	0
Cc1ccc(Nc2nc(N)nc(CSc3nccn3C)n2)c(C)c1	-	4µM	0	0	0	0
COC(=O)c1ccc(C2C(C#N)=C(C)NC3=C2C(=O)CC(C)(C)C3)cc1 (stereo not given)	0	22.4µM	0	0	0	0
COc1cc2c(cc1NCc1ccccn1)oc1ccccc12	?	28µM	0	0	0	0
COCCN(C(=O)COC(=O)Cc1coc2cc3c(cc12)CCC3)c1c(N)n(Cc2ccccc2)c(=O)[nH]c1=O	0	18µM	0	0	0	-
S=C(c1ccc(Br)cc1)N1CCCC1	0	25µM	0	0	0	0
Cc1ccc(-c2noc(CSc3nnc(-c4ccncc4)n3-c3ccc(C)cc3)n2)cc1	?	0	0	0	0	0
COCCN1Cc2c(sc(C)c2C)N(C(=O)c2ccccc2)C1	?	0	0	?	?	0
CCc1ccccc1S(=O)(=O)Cc1ccc(C(=O)NCc2ccc(Cl)cc2)o1	?	0	0	0	-	0
CCOC(=O)c1cc(-c2ccc(C)cc2)n(CCC(=O)Nc2ccc(OC)c(OC)c2)c1C	18µM	0	0	0	-	0
CCOc1ccc2nc(N3CCC(C(=O)Nc4ccccc4CC)CC3)sc2c1	0	0	?	0	-	0
CCOC(=O)C1=C(CN2CCN(c3cc(C)ccc3C)CC2)NC(=O)NC1c1ccc(Cl)cc1 (stereo not given)	21µM	0	0	0	-	0
CC(=O)Nc1ccc(/C=N/OCC(=O)Nc2ccc(C)cc2)cc1	0	0	0	0	0	0
COc1cc(C(=O)Nc2scc(-c3ccc(Br)cc3)c2C(=O)O)cc(OC)c1OC	16µM	0	0	0	0	0
SMILES	Nrf2 inh	ClpP mod	A549 viability	Nrf2 ARE act	p53 reactivator	miR-21 act
COc1cccc2sc3ccc(C#CC4(O)CCCCC4)cc3c(=O)c12	?	0	0	0	?	0
Cc1cccc(N2CCN(C(=O)c3ccc4c(c3)N(Cc3cccc(Cl)c3)C(=O)c3ccccc3S4=O)CC2C)c1 (stereo not given)	-	0	0	0	-	0
Cc1ccc(Cn2cc(S(=O)(=O)c3ccc(C)cc3)c(=O)c3cc(F)c(N4CCCC4)cc32)cc1	0	?	0	0	-	0
NS(=O)(=O)c1ccc(CCNC(=O)c2ccc(Cl)s2)cc1	0	0	0	0	0	0
CCOC(=O)C1=C(CS(=O)(=O)c2ccc(C)cc2)NC(=O)NC1c1ccc(C(C)C)cc1 (stereo not given)	18µM	0	?	0	-	?
COc1cc(NC(=O)Cn2nc(C(F)(F)F)c(Br)c2C)cc([N+](=O)[O-])c1	23µM	0	?	0	0	?
CCC(Oc1ccccc1)C(=O)Nc1ccc(OCc2cc(=O)n3ccc(C)cc3n2)cc1 (stereo not given)	-	0	0	0	-	0
O=C(/C=C/Nc1ccc(F)c(F)c1)c1cccs1	?	0	0	8.9µM	?	0
CC(=O)c1c(C)[nH]c(C(=O)OCC(=O)NCCCc2ccccc2)c1C	?	0	0	0	0	-
CCn1cc(C(=O)NCc2ccccc2OC)c(=O)c2cc(S(=O)(=O)N3CCCCC3)ccc21	?	0	0	0	-	0
Cc1cc2c(s1)c1cnn(Cc3ccc(Br)cc3)c(=O)c1n2C	0	-	0	-	-	-
O=C(Nc1ccc(Cl)cc1)N1CCN(c2ccc3nnc(-c4ccc(F)cc4)n3n2)CC1	21µM	0	?	0	0	0
Cc1cccc(N2CCN(C(=O)c3noc4c3CCCCC4)CC2)c1C	?	0	0	0	-	0
COC(=O)c1c(NC(=O)/C=C/C(=O)O)sc(C)c1-c1ccc(C)c(C)c1	0	0	0	18µM	0	0
O=C(O)c1cnn(-c2nc(-c3cccc(F)c3)cs2)c1C(F)(F)F	0	-	0	0	0	0
N#Cc1nc(-c2ccc(Cl)cc2)oc1NCCc1ccccn1	0	32µM	0	0	?	0
COC(=O)c1sc(-c2ccc(Cl)cc2)cc1NC(=O)COCC(=O)O	?	0	0	0	0	0
CCOC(=O)c1c(C)oc2nc(C)nc(NCCCN3CCN(c4ccc(F)cc4)CC3)c12	0	0	0	0	-	0
CC1=C(C(=O)Nc2ccccc2Br)C2(CCC(C)CC2)OC1=O (stereo not given)	0	0	0	0	-	0
COc1ccc(C(NC(=O)C(C)C)c2c(O)ccc3ccccc23)cc1OC (stereo not given)	0	28µM	0	0	0	0
O=C(NCCc1ccccc1Cl)c1ccc2c(c1)nc1n2CCCCC1	-	0	0	0	-	0
O=C(c1cc(COc2ccc(F)cc2Cl)on1)N1CC2C[C@@H]3CC1C[C@H](C2)C3	?	0	0	0	?	0
COc1cc(SC)ccc1C(=O)Nc1ccc(S(=O)(=O)Nc2nccc(C)n2)cc1	-	0	0	0	-	0

Compound activity as filed in PubChem BioAssay.
